Screening data: PubChem BioAssay, National Center for Advancing Translational Sciences (NCATS)
An excerpt weighted towards active compounds, which were near 0.9% of everything screened.
HEK293 viab = reduces viability of HEK-293 SNCA reporter cells | HEK-293-SNCA-luc viability, GF-AFC fluorescence, 24 h | Potency, µM (top dose mostly 57.1 µM), actives largely listed as cytotoxic | 150,000 compounds, 0.12% hits; also: nearly all actives have a fitted effect of over 30% in size
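HEK-293-SNCA-luc cells (1500/well) plated 24 h, then exposed 24 h to a dilution series; GF-AFC added 30 min at 37C, fluorescence 405/540 nm; normalised to medium-only and DMSO wells, Hill fit.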
GPT2 inhibitor = blocks human glutamate pyruvate transaminase 2. Q8TD30. Recombinant GPT2, coupled pyruvate oxidase/HRP Amplex Red fluorescence. Potency, µM (series often up to 57.7 µM), actives largely listed as inhibitors. 100,000 compounds, 0.25% hits. AID 1671188; also: nearly all actives have a fitted effect of over 60% in size
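GPT2 10ng/uL, a-KG 250uM, L-Ala 2mM, HEPES pH7.5 + 0.0001% Tween; 30 min RT. Then Amplex mix (PO/HRP/ThPP), 30 min RT dark, fluorescence. AOA 50uM used as positive control.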
SNCA expr inh = SNCA gene expression inhibition | Potency, µM (doses to about 57.2 µM), actives largely listed as inhibitors | 140,000 compounds, 0.17% hits | HEK-293 SNCA-luciferase knock-in, luminescence, 24 h; also: nearly all actives have a fitted effect of over 45% in size
IP6K1 inh = blocks human inositol hexakisphosphate kinase 1 | Q92551 | IP6K1 kinase, ADP-Glo luminescence, 2 h; hits give low values | activity change, % (series mostly up to about 58 µM) | 140,000 compounds, 0.81% hits; in the data active = activity change below about -25%
Target sequence (Q92551 whole entry, looked up): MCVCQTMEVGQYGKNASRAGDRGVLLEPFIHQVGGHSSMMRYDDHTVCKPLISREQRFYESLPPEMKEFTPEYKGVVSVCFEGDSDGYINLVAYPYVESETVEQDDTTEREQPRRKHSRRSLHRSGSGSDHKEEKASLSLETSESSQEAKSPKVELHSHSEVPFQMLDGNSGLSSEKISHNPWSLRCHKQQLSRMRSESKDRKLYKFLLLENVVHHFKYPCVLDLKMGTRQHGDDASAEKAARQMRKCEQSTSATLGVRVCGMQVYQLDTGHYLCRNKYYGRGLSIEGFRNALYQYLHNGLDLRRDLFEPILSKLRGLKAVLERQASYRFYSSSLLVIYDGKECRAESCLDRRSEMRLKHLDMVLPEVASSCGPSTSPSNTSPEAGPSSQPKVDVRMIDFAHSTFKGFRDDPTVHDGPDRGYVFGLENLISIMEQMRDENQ
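ADP-Glo luminescence measures ADP made by human IP6K1 during a 2 h RT reaction with ATP/IP6 (mix at 1.3 mM/130 uM); top library doses 57.5 and 19.1 uM final.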
IP6K1 conf = human IP6K1 inhibition, confirmatory | 1,200 compounds, 13% hits | shares compounds with IP6K1 inh | Potency, µM (series often up to 49 µM), usual class: inhibitors | recombinant IP6K1 kinase, ADP-Glo luminescence, 2 h | AID 1645852; also: nearly all actives have a fitted effect of over 65% in size
Large screens that a line does not name were inactive (follow-up assays come after a bar, where shown). Unless noted, calls follow the shape of the dose curve; as a rule, active = well fitted curve in the direction sought with a large enough effect; inconclusive = small, poorly fitted or top-dose-only effect, or another doubt; inactive = no such curve, though single readings can be large; an effect the other way counts as inactive or inconclusive.

O=C(Nc1cnc2c(c1)CCC2)c1cccc(F)c1	none
CCC(=O)c1c(O)cc(O)cc1O	GPT2 inhibitor 5.01µM, IP6K1 inh -29.5 | IP6K1 conf inconclusive
CCc1cnc2c(c1SCCC(C)C)c(=O)n(C)c(=O)n2C	IP6K1 inh -28 (no result: GPT2 inhibitor) | IP6K1 conf inactive
COc1ccc(CCNC(=O)C2CCN(c3ccnc4ccnn34)CC2)cc1	none
CCn1c(=O)c(-c2ccc(-c3cncs3)cc2Cl)cc2cnc(Nc3ccc(N4CCN(C)CC4)cc3)nc21	none (no result: SNCA expr inh)
Cc1oc2ccc(O)c(CN(C)Cc3ccccc3)c2c1C(=O)Nc1ccccc1	IP6K1 inh -28.3 (no result: GPT2 inhibitor) | IP6K1 conf inactive
COc1cc(S(=O)(=O)N2CCc3c(nc[nH]c3=O)C2)c(OC)cc1C	IP6K1 inh -30 | IP6K1 conf inactive
CN(C(=O)C(=O)Nc1ccc2nc3n(c(=O)c2c1)CCCCC3)c1cccc(C(F)(F)F)c1	none (no result: GPT2 inhibitor)
CC(C)c1ccc(NC(=O)c2ccc(=O)n(Cc3ccccc3)c2)cc1	IP6K1 inh -28.0 (no result: GPT2 inhibitor) | IP6K1 conf inactive
O=C1Nc2ccc(I)cc2/C1=C/c1cc(Br)c(O)c(Br)c1	none (no result: IP6K1 inh) | IP6K1 conf 2.91µM
CCS(=O)(=O)c1ncc(N(Cc2ccccc2)Cc2ccco2)c(C(=O)Nc2cccc(Cl)c2C)n1	none (no result: GPT2 inhibitor)
CC(C)c1nc2ccccc2n1CC(=O)N1CC[C@](C)(O)[C@@H](O)C1	none
CCn1c(=O)c2cc(C(=O)N(CC(C)C)CC(C)C)sc2c2ccccc21	IP6K1 inh -26.1 (no result: GPT2 inhibitor) | IP6K1 conf inactive
Cc1nc2ccccc2n1CCC(=O)N1C[C@@H](C)[C@](O)(C(C)C)C1	IP6K1 inh -37 | IP6K1 conf inactive
C=C1CCC2C(C)(C)C(O)CCC2(C)C1CCC(C)CCO (centres undefined)	IP6K1 inh -30.3 (no result: SNCA expr inh) | IP6K1 conf inconclusive
O=C1CCN(S(=O)(=O)c2ccccc2)CCCN(S(=O)(=O)c2ccc3c(c2)CCC3)CCN1	none
Cc1noc(C)c1[S+](=O)([O-])NCCNC(=O)c1cccc(-c2ncccc2C#N)c1	none
O=C(NCCc1ccccc1)c1ccc2nc(N3CCCCC3)sc2c1	IP6K1 inh -30.8 (no result: GPT2 inhibitor) | IP6K1 conf inactive
COc1ccc(N2CCN(CC(O)COc3c(OC)cccc3OC)CC2)cc1 (centres undefined)	IP6K1 inh -46 (no result: GPT2 inhibitor) | IP6K1 conf inactive
O=C1C[C@@H](c2ccc(O)cc2)Oc2cc(O)ccc21	IP6K1 inh -35 (no result: SNCA expr inh) | IP6K1 conf inconclusive
CCCN1CCC2(CCN(C(=O)c3cccc(Cl)c3)CC2)Oc2ccccc21	none
Cc1ccc(-c2nc(S(=O)(=O)c3ccc(Cl)cc3)c(N3CCCCC3)o2)cc1	IP6K1 inh -34 (no result: GPT2 inhibitor) | IP6K1 conf inconclusive
c1ccc(-c2ccnc(NCCOc3cccc4cccnc34)n2)nc1	GPT2 inhibitor inconclusive, IP6K1 inh -31 | IP6K1 conf inactive
OC[C@H]1C[C@@H](NCc2cccc3c2OCO3)[C@H](O)[C@@H]1O	IP6K1 inh -26 | IP6K1 conf inconclusive
CCOC(=O)c1cnc2c(C)cc(C)cc2c1NCCN1CCOCC1	none (no result: GPT2 inhibitor)
COc1ccc(CN2CCN(S(=O)(=O)c3ccccc3)CC2)c(OC)c1	IP6K1 inh -48.6 (no result: GPT2 inhibitor) | IP6K1 conf inactive
Cc1c(Cn2c(C)nc3c(C(=O)O)cc(N4CCOCC4)cc32)cccc1C(F)(F)F	none | IP6K1 conf inactive
CCC(=O)N1CCc2cc(Br)cc(S(=O)(=O)CCC(=O)N3CCN(c4ccccc4OC)CC3)c21	IP6K1 inh -27.3 (no result: GPT2 inhibitor) | IP6K1 conf inactive
O=C(CCS(=O)(=O)c1nc(-c2cccs2)cc(C(F)(F)F)n1)Nc1ccc(F)c(Cl)c1	HEK293 viab inconclusive, SNCA expr inh inconclusive (no result: GPT2 inhibitor)
O=[S+]([O-])(CCC(F)(F)F)N1CCCN(c2ccc3nnc(-c4ccccc4)n3n2)CC1	none (no result: HEK293 viab, GPT2 inhibitor, SNCA expr inh)
CN(C)CC(=O)NC1CCN(c2ccc3nnc(C4CC4)n3n2)CC1	none (no result: HEK293 viab, GPT2 inhibitor, SNCA expr inh)
CCOC(=O)c1cc2c(=O)n3ccccc3nc2n(Cc2ccco2)c1=NC(=O)c1cccc(F)c1	HEK293 viab inconclusive, IP6K1 inh -38.7 (no result: GPT2 inhibitor) | IP6K1 conf inactive
CC(C)[C@H](CO)Nc1nc(Nc2ccc(C(=O)O)c(Cl)c2)c2ncn(C(C)C)c2n1	SNCA expr inh inconclusive | IP6K1 conf inactive
COc1cccc(-c2ccccc2CN)c1	none
CCOC(=O)C1CCN(C(=O)c2ccc3nnc(CC4CC4)n3c2)CC1	none
CCC(C)C(=O)NC1CCN(c2cn[nH]c(=O)c2)CC1 (centres undefined)	none
COc1ccc(-c2nc3cc(C)ccn3c2NC(=O)c2ccc(F)cc2)cc1	HEK293 viab inconclusive, IP6K1 inh -31.5 (no result: GPT2 inhibitor) | IP6K1 conf inconclusive
O=C(c1ccc(F)cc1)N1Cc2[nH]cnc2C[C@H]1c1nc(-c2ccc(Cl)cc2)no1	IP6K1 inh -39 | IP6K1 conf inconclusive
COc1ccc(-c2cccc(C(=O)N3CCC(NC(=O)c4ccc(F)cc4)CC3)c2)nn1	none (no result: HEK293 viab, GPT2 inhibitor, SNCA expr inh)
COc1cc(CN2CCCC23Cc2ccccc2CNC3=O)ccc1F (centres undefined)	GPT2 inhibitor inconclusive
Cc1ccc(Nc2ccnc(N3CCC(NC(=O)Nc4ccc(Cl)cc4)CC3)n2)cc1	none
COc1cc(OC)cc(-n2c(=O)c3ccccc3n(Cc3ccccc3C#N)c2=O)c1	IP6K1 inh -28 (no result: GPT2 inhibitor) | IP6K1 conf inactive
Cc1cc(C)cc(NC(=O)c2sc3nc4n(c(=O)c3c2C)N=C(c2ccccc2)CS4)c1	none (no result: GPT2 inhibitor)
O=C(Nc1ccc(N2CCC(N3CCCCC3)CC2)c(C(=O)O)c1)c1ccccc1	IP6K1 inh -37 (no result: GPT2 inhibitor) | IP6K1 conf inconclusive
COc1ccc(OCC(=O)NCc2ccc3c(c2)CCN3C(=O)c2ccc(F)cc2)cc1	IP6K1 inh -35.9 (no result: GPT2 inhibitor) | IP6K1 conf inactive
CCOC(=O)c1cnc2c(C)cc(C)cc2c1Nc1cccc(C(=O)O)c1	IP6K1 inh -26 (no result: GPT2 inhibitor) | IP6K1 conf inconclusive
